GC-B act = GC-B (human) receptor activation | AID 1920062 | P20594 | activation, % at 10 µM | actives 0.11% (n = 370,000) | HEK293-GC-B cells, CNP EC30, cGMP TR-FRET; 0% at EC30 CNP, 100% saturating CNP;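 active means activation at 10 µM reaching about 35% in either raw or pattern-adjusted values, limit read from the data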
Target sequence (P20594 whole entry, looked up): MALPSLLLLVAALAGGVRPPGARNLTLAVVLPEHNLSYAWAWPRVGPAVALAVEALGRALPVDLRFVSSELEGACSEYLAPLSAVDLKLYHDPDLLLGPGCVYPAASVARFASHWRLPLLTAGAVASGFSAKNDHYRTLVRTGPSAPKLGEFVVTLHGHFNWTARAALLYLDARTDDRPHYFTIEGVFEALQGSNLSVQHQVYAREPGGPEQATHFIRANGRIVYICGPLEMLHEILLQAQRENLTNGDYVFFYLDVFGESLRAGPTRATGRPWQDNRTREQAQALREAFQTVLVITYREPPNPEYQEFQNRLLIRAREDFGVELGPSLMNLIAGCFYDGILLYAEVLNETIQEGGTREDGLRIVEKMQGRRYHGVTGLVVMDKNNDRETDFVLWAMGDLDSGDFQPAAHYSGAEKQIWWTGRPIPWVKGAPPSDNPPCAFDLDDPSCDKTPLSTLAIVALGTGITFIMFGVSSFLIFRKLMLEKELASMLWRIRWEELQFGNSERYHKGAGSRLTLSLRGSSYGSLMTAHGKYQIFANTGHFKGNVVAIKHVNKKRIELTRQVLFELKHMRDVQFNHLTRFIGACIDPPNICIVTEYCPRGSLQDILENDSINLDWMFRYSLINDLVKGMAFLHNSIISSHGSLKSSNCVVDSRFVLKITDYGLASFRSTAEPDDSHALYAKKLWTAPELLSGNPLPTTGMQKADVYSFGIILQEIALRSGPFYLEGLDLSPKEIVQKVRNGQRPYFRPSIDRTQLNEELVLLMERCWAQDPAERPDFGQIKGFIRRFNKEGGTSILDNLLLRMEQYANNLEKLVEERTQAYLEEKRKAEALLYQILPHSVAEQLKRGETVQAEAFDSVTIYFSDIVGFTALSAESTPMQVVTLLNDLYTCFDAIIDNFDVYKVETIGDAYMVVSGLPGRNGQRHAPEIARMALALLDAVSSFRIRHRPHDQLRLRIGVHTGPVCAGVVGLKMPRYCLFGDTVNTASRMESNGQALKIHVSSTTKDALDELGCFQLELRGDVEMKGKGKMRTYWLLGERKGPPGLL
Efflux pump inh = inhibitors of Candida antifungal efflux pumps expressed in yeast; actives 0.44% (n = 330,000); AID 485275; S. cerevisiae Candida pump triplex, Nile Red efflux; inhibition, % at 10 µM;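 active means plate passing quality check with inhibition over a set limit, or well fluorescence over plate mean plus 4 SD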;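 further: Nile Red retained in pooled yeast measured as flow cytometry median fluorescence; 0% = buffer negative control and 100% = Enniatin B positive control; higher means more Nile Red kept so more efflux inhibition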
Rce1 inh = blocks yeast Ras-converting enzyme; actives 0.27% (n = 290,000); AID 2563; calls only; yeast membranes, quenched prenylated peptide cleavage fluorescence;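 active means fall in fluorescence gain of 50% or more versus controls, with final raw signal at or below 3038400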;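 further: plate controls were neutral control wells for no effect and wells lacking membranes for full effect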
V-ATPase pH = yeast V-ATPase proton transport regulation by pHLuorin; response, % at 10 µM; AID 504577; actives 0.37% (n = 350,000); S. cerevisiae, pHLuorin cytosolic pH fluorescence; in the data active means response mostly above about 7.3%, no sharp cut-off; inactive means mostly below about 5.4%; further: actives read high
NPR1 activator = GC-A (human) enzyme activation | HEK293 GC-A cells, cGMP TR-FRET, EC30 ANP; 0% at EC30 ANP, 100% saturating ANP | activation, % at 10 µM | actives 0.14% (n = 370,000) | AID 1671463; in the data active means activation above about 40%
NSD2 inh = blocks human histone methyltransferase NSD2; inhibition, % at 12.5 µM; actives 0.54% (n = 310,000); AID 743445; NSD2 peptide methylation, AlphaScreen, 120 min; O96028; in the data active means inhibition above about 50%
VATPase regulator = yeast V-ATPase proton transport regulation; shares compounds with V-ATPase pH; S. cerevisiae pHLuorin cytosolic pH; response, % at 10 µM; actives 2% (n = 980); AID 602197; in the data active means response above about 24%;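 further: plate controls were vehicle wells for no effect and positive control wells for full effect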
An asterisk follows results filed as active; i = inactive; . = no result given. A selection: hits, their analogues and other compounds. The true share with any hit is near 1.6%.

SMILES	GC-B act	Efflux pump inh	Rce1 inh	V-ATPase pH	NPR1 activator	NSD2 inh	VATPase regulator
COc1ccc(OC)c2sc(N3CCc4ccccc4C3)nc12	-0.7	0.1	i	-1.7	3.2	.	.
COc1ccc(OCCC(=O)OCC(=O)NCCc2ccccc2)cc1	-1.0	0.1	i	7.6*	-1.7	-3.5	0.2
Cc1ccc(-c2cc(C(=O)NN=Cc3cccc(OCc4ccccc4)c3)[nH]n2)cc1C	0.1	.	.	.	-5.8	-0.1	.
COc1ccc(C(=O)Nc2cc(C)nn2-c2ccc(F)cc2)cc1	2.3	-0.2	.	11.4*	0.5	1.5	-4.5
Cc1ccc(C)c(NC(=O)c2ccc(CS(=O)(=O)Cc3ccccc3C)o2)c1	0.8	.	.	.	-2.5	-1.5	.
Cc1noc(C)c1NC(=O)Nc1cccc2c1O[C@H](CN(C)C(=O)Nc1ccc(C(F)(F)F)cc1)[C@@H](C)CN([C@H](C)CO)C2=O	3.6	-0.2	.	0.0	-1.0	.	.
Cc1ccccc1S(=O)(=O)Cc1ccc(C(=O)NCCc2ccccc2)o1	0.0	0.1	i	0.7	0.4	35.4	.
CCc1ccccc1NC(=O)CCC(=O)c1cccs1	3.3	0.0	i	-0.2	-1.2	3.5	.
COc1cccc(C2C(C(=O)OCc3ccccc3)=C(C)Nc3ncnn32)c1OC (stereo not given)	-1.2	-0.1	i	8.5*	-4.9	.	-2.3
CN(C)S(=O)(=O)c1ccc(C(=O)Nc2ccc(Cl)cc2)cc1	1.2	0.2	i	-0.3	4.4	.	.
c1ccc(Cn2ccc3ccc(-c4ccc5ccn(Cc6cccc(Oc7ccccc7)c6)c5c4)cc32)cc1	-3.0	.	.	.	-0.2	.	.
C[C@@H]1Cn2cnc(C(=O)N[C@@H](C)c3ccccc3)c2C(=O)N1	6.5	.	.	4.2*	3.6	.	-0.4
CN(CCOC(=O)c1occ2ccccc12)C1CN(Cc2cn(Cc3ccccc3Cl)nn2)S(=O)(=O)C1 (stereo not given)	-7.6	.	.	.	-2.3	.	.
CCOc1cc(/C=C2\C(=O)N(CCC#N)N=C2C)ccc1OCC(N)=O	-3.0	0.0	i	-2.6	7.2	8.4	.
Cc1nn(-c2ccc(F)cc2)c(Cl)c1/C=C/C(=O)N1CCNC(=O)C1	-6.8	-0.1	i	-1.3	1.9	0.3	.
Nc1ncn(C2O[C@H](CO)[C@@H](O)[C@H]2O)c(=O)n1 (stereo not given in full)	.	0.0	.	.	.	.	.
COC(=O)C1CN(Cc2ccc(C)cc2)CCS(=O)(=O)N1Cc1cn(Cc2ccc(OC)cc2)nn1 (stereo not given)	4.1	.	.	.	-2.9	.	.
CC1Nc2nc(NC(=O)C(C)(C)C)[nH]c(=O)c2N(C)C1C (stereo not given)	3.0	1.2	i	12.4*	-1.9	-2.7	-0.5
Nc1cnn(C2OC(CO)C(O)C2O)c(=O)n1 (stereo not given)	-2.2	0.0	i	7.8*	-1.0	1.1	3.0
O=C(NCCc1ccccc1)OCc1cn(Cc2cc(F)ccc2F)nn1	0.8	.	.	.	1.8	-0.9	.
COc1ccc2cc(S(=O)(=O)N3CCN(C)CC3)ccc2c1	8.1	0.0	i	12.6*	-2.0	1.7	-1.2
O=C(CCC(=O)c1ccc(F)cc1)Nc1cc(Cl)cc(Cl)c1	-20.4	0.0	i	-1.3	3.1	0.4	1.1
COC(=O)[C@H](C(C)C)N1CCc2nnn(CC3CCCCC3)c2-c2ccccc2S1(=O)=O	0.1	.	.	.	-3.1	.	.
N#Cc1c(C(F)(F)F)cc(-c2cccs2)nc1SCc1cccnc1	3.3	-0.1	i	7.7*	10.0	.	-26.6
O=C(N[C@@H](Cc1ccccc1)C(=O)NCCc1c[nH]c2ccccc12)c1ccco1	0.7	-0.1	i	12.9*	-2.7	1.7	-0.8
SMILES	GC-B act	Efflux pump inh	Rce1 inh	V-ATPase pH	NPR1 activator	NSD2 inh	VATPase regulator
O=C(O)COc1ccc(/C=C/C(=O)c2ccc(C3CCCCC3)cc2)cc1	-2.1	0.1	i	-3.0	-0.2	31.5	.
CC[C@@H](CCCCCC#N)CCC(=O)N(c1ccccc1)c1ccccc1	-23.1	.	.	.	-23.7	.	.
Cc1ccc(-c2nn3nnnc3c3ccccc23)cc1C	-19.3	0.0	i	7.7*	-14.4	15.7	-1.9
COCOCCn1cc(CN2CCS(=O)(=O)N(Cc3ccc(-c4ccc(OC)nc4)cc3)C(C)C2=O)nn1 (stereo not given)	1.1	.	.	7.8*	3.4	.	-2.3
O=C(NCCN1CCOCC1)/C(=C\c1ccc(Br)cc1)NC(=O)c1cccs1	-13.6	0.1	i	-1.8	-11.0	-2.8	.
COc1cccc(NS(=O)(=O)c2c(C)cc(C)cc2C)c1	-8.0	0.3	i	2.1	-9.4	1.6	.
COC(=O)[C@H](CC(C)C)N(Cc1cn(Cc2ccc(C)cc2)nn1)S(=O)(=O)c1ccccc1Br	3.9	.	.	.	2.8	.	.
Cn1cccc1CC(=O)NNC(=S)Nc1ccc(Cl)cc1Cl	-2.7	-0.1	i	16.5*	0.6	-1.2	-0.6
CN(CC(=O)Nc1ccc(N2CCOCC2)cc1)C(=O)CC(c1ccccc1)c1ccccc1	1.0	0.1	i	11.7*	-2.0	14.3	2.4
O=S(=O)(c1ccc(F)cc1)N1CCN(CC(O)COCC2CCCO2)CC1 (stereo not given)	-2.9	.	.	9.8*	5.9	1.7	0.3
Nc1nc(NCc2ccco2)nc(Nc2ccccc2)c1[N+](=O)[O-]	-4.9	-0.1	i	3.4	0.7	2.6	.
O=C(N/N=C/c1ccc(O)cc1O)c1ccncc1	-3.5	-0.1	i	6.8*	0.7	3.6	-2.1
Cc1cccc2c(=O)c(C(=O)NCCc3ccccc3)c[nH]c12	-2.2	-0.1	i	0.3	0.0	-2.3	.
CCOC(=O)/C(C#N)=C1\C(=O)N(Cc2ccccc2)c2ccccc21	4.9	-0.2	i	10.4*	19.0	.	6.5
Cc1ccc([C@@H]2[C@@H]3C(=O)N(c4ccccc4)C(=O)[C@@H]3[C@]3(C)C(=O)N(Cc4ccccn4)CC(=O)N23)o1	1.0	0.3	i	0.2	4.1	.	.
CCC[C@H]1[C@@H](OC(=O)N2CCN(c3ccccc3)CC2)CC[C@@]23CCCN2C(=O)CCC[C@@H]13	-5.4	.	.	.	-3.6	.	.
CCN(CC(=O)Nc1ccc(NC(C)=O)cc1)C(=O)c1cc(C)on1	-2.2	0.0	i	10.3*	-2.2	-0.5	0.8
CN1CCc2c(sc(N)c2C(=O)O)C1	0.2	0.2	i	9.6*	0.4	20.5	1.4
O=C(Cn1nnc(-c2ccccc2F)n1)Nc1ccc(F)cc1F	-11.4	.	.	.	6.7	-1.4	.
CSc1ncccc1C(=O)N1CCN(S(=O)(=O)c2ccc3ccccc3c2)CC1	-10.4	-0.1	.	10.3*	-23.1	-1.9	0.8
C=CCc1ccc(OCCOCCN(C)C)c(OC)c1	-1.4	0.0	i	12.4*	0.6	0.7	-0.6
Cc1ccc(S(=O)(=O)/N=C2/NC(=O)/C(=C\c3ccco3)S2)cc1	1.8	-0.1	.	1.1	3.8	16.7	.
c1ccc(CCNC2=NCCCS2)cc1	-5.7	-0.1	i	-4.4	0.5	0.5	7.2
CC(=O)c1c(C)[nH]c(C(=O)COC(=O)COc2ccccc2F)c1C	-5.8	-0.2	.	12.5*	7.3	-2.9	-1.1
N#Cc1cccc(C(=O)OCC(=O)N2CCCc3ccccc32)c1	-2.4	0.0	i	9.2*	-1.4	1.7	-0.9
COCCOC(=O)N(C)C[C@@H]1OCCCC[C@H](C)Oc2ccc(NC(=O)Nc3ccccc3)cc2C(=O)N([C@@H](C)CO)C[C@H]1C	1.8	.	.	.	-1.8	.	.

Screening results (PubChem)
